ELG1 repair inh: qHTS screen for small molecules that inhibit ELG1-dependent DNA repair in human embryonic kidney (HEK293T) cells expressing luciferase-tagged ELG1 | HEK293T ELG1-luciferase reporter, luminescence, 16 h; DNA damage induced by 5-fluorouridine | Potency, µM (highest dose often 46.1 µM), hits mostly inhibitors | actives 2.3% (n = 330,000) | AID 504467, 2011; note: nearly all actives have a fitted effect of over 55% in size
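DMSO vehicle served as the neutral condition. Each well held 2,000 cells given 5-fluorouridine plus compound; after 16 hr at 37 °C/5% CO2, ONE-Glo was added and luciferase measured 30 min later.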
TDP1 inh: qHTS Assay for Inhibitors of Tyrosyl-DNA Phosphodiesterase (TDP1); recombinant TDP1, AlphaScreen DNA substrate cleavage; actives 0.28% (n = 350,000); Tyrosyl-DNA phosphodiesterase 1 (Homo sapiens), Q9NUW8; AID 485290, 2010; Potency, µM (series often up to 130 µM), most hits filed as inhibitors; note: nearly all actives have a fitted effect of over 40% in size
Target sequence (Q9NUW8 whole entry, looked up): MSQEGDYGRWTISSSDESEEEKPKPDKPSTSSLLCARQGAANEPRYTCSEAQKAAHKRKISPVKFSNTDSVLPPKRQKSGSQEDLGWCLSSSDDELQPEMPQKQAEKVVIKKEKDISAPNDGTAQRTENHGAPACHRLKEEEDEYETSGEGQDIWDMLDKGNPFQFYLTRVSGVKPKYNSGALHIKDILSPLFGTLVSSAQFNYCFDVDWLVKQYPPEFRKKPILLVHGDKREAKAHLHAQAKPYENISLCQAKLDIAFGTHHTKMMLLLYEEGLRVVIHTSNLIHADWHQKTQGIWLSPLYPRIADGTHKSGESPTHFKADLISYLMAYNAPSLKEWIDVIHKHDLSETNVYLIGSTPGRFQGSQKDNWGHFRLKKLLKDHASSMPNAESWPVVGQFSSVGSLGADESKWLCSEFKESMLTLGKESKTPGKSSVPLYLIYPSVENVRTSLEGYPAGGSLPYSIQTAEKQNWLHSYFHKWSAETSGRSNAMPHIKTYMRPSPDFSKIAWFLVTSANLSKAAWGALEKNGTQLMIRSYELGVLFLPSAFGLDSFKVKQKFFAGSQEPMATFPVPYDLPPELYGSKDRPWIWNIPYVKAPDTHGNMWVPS
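Signal: AlphaScreen proximity between streptavidin donor and anti-FITC acceptor beads on intact substrate. Reaction: Tdp1 1 nM, substrate 15 nM final, 5 min RT after 15 min compound preincubation.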
Giardia kill: Small Molecules that selectively kill Giardia lamblia: qHTS | actives 0.15% (n = 340,000) | AID 540267, 2011 | activity change, % at 7.66 µM, hits read low | Giardia lamblia trophozoite viability; in the data active = activity change below about -80%; inconclusive = between about -30% and that limit;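 note: parasites exposed to compound for two days anaerobically before the ATP read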
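Media and compound were dispensed first, then trophozoites at 100 cells/well; plates sat 48 hrs at 37 deg C without oxygen before ATP luminescence reagent was added and read after 15-30 min at room temperature.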
IL1B secr inh: qHTS for Inhibitors of Inflammasome Signaling: IL-1-beta AlphaLISA Primary Screen; actives 4.7% (n = 360,000); AID 743279, 2014; THP-1 LPS/ATP IL-1B secretion, AlphaLISA, 16 h; hits give low values; activity change, % at 57.5 µM; in the data active = activity change below about -50%; inconclusive = mostly about -30% to -49%
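THP-1 cells pretreated 1 hr with compounds (up to 57.5 uM final), then stimulated with LPS (250 ng/mL final) plus ATP (1.25 mM final); secreted IL-1B measured by AlphaLISA after 16 hr, decreased signal indicating inhibition.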
DT40 TDP1 no CPT: qHTS for Inhibitors of human tyrosyl-DNA phosphodiesterase 1 (TDP1): qHTS in cells in absence of CPT | DT40 Tdp1-/- hTDP1 cells, no CPT, ATP luminescence, 48 h | Potency, µM (highest dose often 46.2 µM), usual class: inhibitors | actives 15% (n = 420,000) | AID 686978, 2013; note: nearly all actives have a fitted effect of over 55% in size
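Cells were dispensed at 400 per well, compounds added by pin tool, plates incubated ≥48 hr at 37 °C, then CellTiter-Glo added for 30 min at room temperature before luminescence reading. Line: DT40 Tdp1-/- complemented with hTDP1; camptothecin omitted.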
TDP1 cell CPT: qHTS for Inhibitors of human tyrosyl-DNA phosphodiesterase 1 (TDP1): qHTS in cells in presence of CPT; Potency, µM (top dose mostly 46.2 µM), usual class: inhibitors; actives 12% (n = 420,000); chicken DT40 Tdp1-/-;hTDP1 cells + 20 nM CPT, ATP luminescence, 48 h; note: nearly all actives have a fitted effect of over 55% in size
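Cell growth measured by CellTiter-Glo luminescence after a minimum 48 h, 37 C compound exposure with 20 nM CPT in Tdp1-knockout DT40 cells stably expressing hTDP1, seeded 400/well; qHTS titration format.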
A number is an active result; i = inactive; ? = inconclusive; nt = no result given; ! = not confirmed by another sample. Shown are actives, neighbours in structure and some others; about 19% of the full set was active somewhere. Unless noted, calls come from the whole dose curve; as a rule, active = well fitted curve in the direction sought with a large enough effect; inconclusive = small, poorly fitted or top-dose-only effect, or another doubt; inactive = no such curve, though single readings can be large; an effect the other way counts as inactive or inconclusive.

SMILES	ELG1 repair inh	TDP1 inh	Giardia kill	IL1B secr inh	DT40 TDP1 no CPT	TDP1 cell CPT
Cc1ccc(NS(=O)(=O)c2ccc(NC(=O)C(C)Sc3ccc(Cl)cc3)cc2)c(C)c1 (centres undefined)	20.6µM	i	i	?	i	?
Nc1cc2nc3ccccc3oc-2cc1=O	?	i	i	i	1.8µM	2.1µM
CCN(CC)S(=O)(=O)c1ccc2oc(C(=O)N3CCOCC3)c(C)c2c1	i	i	i	i	?	i
Cc1c(C(=O)N2CCCCC2)sc(NC(=O)C23CC4CC(CC(C4)C2)C3)c1C#N	nt	nt	i	i	18µM	?
CCCCn1c(=NC(C)=O)c(C#N)cc2c(=O)n3cccc(C)c3nc21	nt	nt	i	i	18µM	i
Cc1ccc(-n2cccn2)c([C@@H]2C[C@H]3CN(C)C(=O)[C@]34CCCN24)c1	i	nt	i	i	i	i
CC(C)c1cc(=O)n2c(nc3ccccc32)[nH]1	i	i	i	i	?	?
COc1ccc(NC(=O)CSC2=Nc3ccccc3C3=NC(CCC(=O)NCc4ccco4)C(=O)N23)cc1 (centres undefined)	nt	i	nt	nt	12µM	12µM
Cc1cc(Cl)ccc1NC(=O)c1cc(S(=O)(=O)N2CCOCC2)cn1C	nt	i	nt	nt	?	?
Cc1ccc(S(=O)(=O)Nc2ccc3c(c2)CCC3)cc1	i	i	i	i	16.4µM	14.6µM
CCOC(=O)C1=C(COC(=O)/C=C/c2ccco2)NC(=O)NC1C (centres undefined)	i	nt	?	i	i	i
COc1cc(OC)cc(C(=O)NCCc2csc(-c3ccc(C(F)(F)F)cc3)n2)c1	nt	i	nt	nt	18µM	?
O=C(NCCN1CCC(n2c(=O)[nH]c3ccccc32)CC1)c1cccc(F)c1	nt	nt	nt	-73.9	i	i
O=C(NCC1CCCO1)c1ccccc1NS(=O)(=O)c1ccc(F)cc1 (centres undefined)	i	i	i	i	i	i
COc1ccc(OC)c(-c2cc(C(=O)NC(C)c3ccccc3)no2)c1 (centres undefined)	nt	i	nt	nt	4.11µM	4.11µM
Cc1ccccc1N(C(=O)c1snc(C(N)=O)c1N)C(C(=O)NCC1CCCO1)c1ccc(F)cc1 (centres undefined)	i	i	i	i	10µM	15µM
Cc1oc(S(=O)(=O)N2CCOCC2)cc1C(=O)Nc1ccc(F)cc1	23µM	i	i	i	i	i
Cc1ccc(NC(=O)c2ccc(N3CCOCC3)c([N+](=O)[O-])c2)cc1S(=O)(=O)N1CCOCC1	21µM	i	i	-78	7.3µM	9.2µM
CCCCOc1ccc(S(=O)(=O)Nc2ccc(-c3ccc(N4CCCCCC4)nn3)cc2)cc1	nt	i	nt	nt	?	13µM
COc1ccc(-c2nn(-c3ccccc3)cc2C(=O)N2CCOCC2)cc1	i	i	i	i	i	i
O=C(N/N=C/c1ccsc1)c1ccc2ccccc2n1	?	i	i	i	i	i
O=P(C(=NCCO)NO)(N1CCOCC1)N1CCOCC1	i	nt	i	i	i	i
Cc1nn(-c2ccccn2)c2c1C(c1ccccc1Cl)C1=C(N2)c2ccccc2C1=O (centres undefined)	21µM	i	i	i	4.6µM	6.5µM
COc1ccc(NC(=O)C(C)(C)Oc2ccc(Cl)cc2)cn1	i	i	i	i	i	i
CCOC(=O)c1cnc2c(c(C)nn2C)c1Oc1ccc(Cl)cc1	?	i	i	i	?	16.4µM
SMILES	ELG1 repair inh	TDP1 inh	Giardia kill	IL1B secr inh	DT40 TDP1 no CPT	TDP1 cell CPT
CCOC(=O)N1CCC(NCCNC(=O)c2cccc(F)c2)CC1	i	i	i	i	i	i
O=C1O/C(=C/C(=O)N2CCOCC2)c2ccccc21	i	i	i	i	?	i
CC(=O)Nc1ccc(NC(=O)C(C)OC(=O)C2CCN(S(=O)(=O)c3ccc4c(c3)OCCO4)CC2)cc1 (centres undefined)	i	i	i	i	i	i
CCOC(=O)c1sc(NC(=O)CCN2C(=O)C3CCCCC3C2=O)cc1C (centres undefined)	i	i	i	?	i	i
CN(C)c1ccccc1-c1cc(NC=O)c2ncc(-c3cccc(C(F)(F)F)c3)n2c1	nt	nt	nt	-74	23µM	?
COC(=O)C[C@@H]1CC[C@H](NC(=O)CC2CC2)[C@@H](CO)O1	nt	nt	nt	i	i	i
O=C1Cc2ccccc2C(=O)N1c1cccc(Cl)c1	i	nt	i	i	i	i
COc1ccc(Nc2nc(Cl)c(C=O)s2)cc1	i	i	nt	nt	nt	nt
CCCc1cc(C(=O)N2CCCC(N3CCN(c4ccccc4F)CC3)C2)n(C)n1 (centres undefined)	i	i	i	i	?	?
Cc1ccc(N(C)S(=O)(=O)c2ccc3c(c2)NC(=O)C(C)S3)cc1 (centres undefined)	?	i	i	i	i	i
Cc1ccc(SC/C(O)=C(\C#N)c2nc3ccccc3s2)cc1	i	i	i	i	?	?

From PubChem BioAssay
